Values joined by “and” are separate entries in the source; they are usually repeats but may differ in a detail not shown here. Equal values may be shown once. Results filed as inconclusive are left out. Active and inactive are the calls of the source. The call rests on the fitted dose curve; in most records, active means well fitted inhibition curve with a large enough effect; inconclusive means small, poorly fitted or top-dose-only effect; inactive means flat fitted curve, though single readings scatter.
Columns and labels:
Assay in all cases: Cytotoxic Profiling of Annotated Libraries Using Quantitative High-Throughput Screening (AID 1296008); further: nearly all actives have a fitted effect of over 60% in size
Details in all cases: Five cell lines viability, CellTiter-Glo ATP luminescence, 48-72 h; max response: active compounds read low
CRL-7250 = system: CRL-7250
Outline: (§1)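 Compounds were pin-transferred onto cells and incubated 48 or 72 hr at 37 degree Celsius, 95% humidity. CellTiter-Glo was added, plates sat 10 min at room temperature, then ATP-coupled luminescence was imaged as the viability read-out.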

HEK293 = system: HEK293
Outline: as §1

HaCat = system: HaCat
Outline: as §1

Measured: max response
On the % scale 0 is the no-effect control and ±100 the full control effect.

O=C(O)CCc1cccc(O[C@@H]2O[C@H](CO)[C@@H](O)[C@H](O)[C@H]2O)c1O
inactive: all assays above

C/C=C(/C)C(=O)O[C@H]1C=C(C)C[C@H](OC(=O)c2ccc(O)cc2)C2[C@](O)(C(C)C)CC[C@@]21C (stereo partly specified)
inactive: CRL-7250 -4.39% | HEK293 | HaCat -13.2%

Cc1cn2c(N)c(Cl)cc(C(=O)NCC3CCN(CC(C)C)CC3)c2n1
inactive: CRL-7250 -6.05% | HEK293 | HaCat

CC1CCC2(C(=O)OC3OC(CO)C(O)C(O)C3O)CCC3(C)C(=CCC4C5(C)CC(O)C(O)C(C)(C(=O)O)C5CCC43C)C2C1(C)O (stereo unspecified)
inactive: CRL-7250 3.23% | HEK293 | HaCat

COC(=O)c1ccc(O[C@@H]2O[C@H](CO)[C@@H](O)[C@H](O)[C@H]2O)c(OC)c1
inactive: CRL-7250 -0.304% | HEK293 | HaCat

CC1(CO)CC2C(O)C(=O)C3(CO)CC3(C)C2C1 (stereo unspecified)
inactive: CRL-7250 -4.66% | HEK293 | HaCat

C(#Cc1cccc(CN2CCOCC2)c1)CCN1CCCCC1
inactive: CRL-7250 -3.48% | HEK293 | HaCat

C=C1[C@H]2[C@H](O[C@@H]3O[C@H](COC(=O)/C=C/c4cc(OC)c(O)c(OC)c4)[C@@H](O)[C@H](O)[C@H]3O)OC=C(C(=O)O)[C@H]2C[C@@H]1O
inactive: all assays above

CC(C)(O)C1CC=C(C(=O)OCC2OC(Oc3c(O)cc(C(=O)O)cc3O)C(O)C(O)C2O)CC1 (stereo unspecified)
inactive: CRL-7250 -4.71% | HEK293 | HaCat -2.95%

O=C(NC[C@H](O)CN1CCc2ccccc2C1)c1cc(NC2COC2)ncn1
inactive: CRL-7250 -6.51% and -13.6% | HEK293 -6.86% | HaCat -0.448%

CC1(C)CC[C@]2(C(=O)O)CC[C@]3(C)C(=CCC4[C@@]5(C)CCC(O[C@@H]6OC[C@H](O)[C@H](O)[C@H]6O[C@@H]6O[C@H](CO)[C@@H](O)[C@H](O)[C@H]6O)[C@@](C)(CO)C5CC[C@]43C)[C@@H]2C1 (stereo partly specified)
inactive: CRL-7250 -0.0042% | HEK293 | HaCat

CC(C)C(=O)c1cn(CC(=O)COc2ccc(Oc3ccccc3)cc2)c2ccc(C(=O)O)cc12
inactive: CRL-7250 3.02% | HEK293 | HaCat -4.02%

COc1cccc(-n2nc(C(=O)O)cc2-c2ccc(C3CCCCC3)c(Cl)c2)c1
inactive: all assays above

O=C(CCCCc1ccc2ccccc2c1)C(F)(F)F
inactive: CRL-7250 3.49% | HEK293 | HaCat

C=C1CC2[C@]3(C)C(=C(O)C(=O)[C@@]2(C)[C@]2(C(=O)OC)C(=O)C(C)OC(=O)[C@@]12C)C(C)(C)C(=O)CC3O (stereo partly specified)
inactive: CRL-7250 -4.87% | HEK293 | HaCat

C=CC(C)(O)CC/C=C(\C)C(=O)OC1CC2(C(=O)O)CCC3(C)C(=CCC4C5(C)CCC(OC6OC(COC7OCC(O)C(O)C7O)C(O)C(OC7OCC(O)C(O)C7O)C6OC6OC(CO)C(O)C(O)C6OC6OCC(O)C(O)C6O)C(C)(C)C5CCC43C)C2CC1(C)C (stereo unspecified)
inactive: CRL-7250 0.69% | HEK293 | HaCat

COC(=O)C1=CO[C@@H](O[C@@H]2O[C@H](CO)[C@@H](O)[C@H](O)[C@H]2O)[C@@H]2[C@@](C)(O)[C@@H](O)C[C@]12O
inactive: CRL-7250 -11.5% | HEK293 | HaCat 3.45%

C=C1[C@@H]2CC[C@@]3(C)[C@H](c4ccoc4)OC(=O)C[C@]13O[C@H]1CC(=O)C(C)(C)[C@H](CC(=O)OC)[C@]12C
inactive: CRL-7250 -0.448% | HEK293 | HaCat

CC1=C2C=C(CO)C(CO)CCC2(C)CCC1=O (stereo unspecified)
inactive: CRL-7250 -3.34% | HEK293 | HaCat

CCC(=O)NS(=O)(=O)c1ccc(-c2c(-c3ccccc3)noc2C)cc1
inactive: CRL-7250 | HEK293 | HaCat -10.3%

CC(C)=CCC/C(C)=C/CC/C(C)=C/CC[C@]1(C)CCc2cc(O)cc(C)c2O1
inactive: CRL-7250 3.81% | HEK293 | HaCat

NC(Cc1c[nH]c2ccccc12)C(=O)NC(CCC(=O)O)C(=O)O (stereo unspecified)
inactive: all assays above

From PubChem BioAssay (NCATS)
